The record followed here is PubChem BioAssay (NCI).

Holding throughout (assay): NCI-60 one-dose screen, 48 h (100 = growth as untreated, 0 = no growth, -100 = all killed)
What all share (conditions): 10 µM unless noted

Assay [1] deals with SR leukemia.
In assay [2] the test system is RPMI-8226 leukemia.
The subject of assay [3] is OVCAR-8 ovarian.
Assay [4] relates to OVCAR-5 ovarian.
The test system of assay [5] is OVCAR-4 ovarian.
The test system of assay [6] is SK-OV-3 ovarian.
Assay [7] deals with IGROV1 ovarian.
Assay [8] concerns OVCAR-3 ovarian.
For assay [9], the system named is HS 578T breast.
Assay [10] relates to NCI/ADR-RES ovarian.
In assay [11] the test system is T-47D breast.
Assay [12] has as its system BT-549 breast.
The test system of assay [13] is MDA-MB-435 melanoma.
Assay [14] has as its system SW-620 colon.
Assay [15] concerns MCF7 breast.
Assay [16] concerns HCT-116 colon.
The subject of assay [17] is HCC-2998 colon.
Assay [18] deals with KM12 colon.
For assay [19], the system named is MDA-MB-468 breast.

Each structure is given as a SMILES string. Compounds without any hit were thinned out: in the full panel of roughly 83,000, 20% have a hit.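 Results are percent growth after 48 hours of single-concentration exposure. 100 means growth as in untreated cells, lower positive values show inhibition; negative values down to -100 show cell death.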 Values without a mark were called inactive. Active and inactive are the calls of the source. How the source made its calls: active means growth percent below 10; inactive means the rest.

As for `O=C(NN1C(=O)/C(=C/C=C/c2ccc([N+](=O)[O-])o2)SC1=S)c1ccc([N+](=O)[O-])cc1`, the growth was -5.7% (active) in assay [1]; -30.6% (active) in assay [2]; -75.5% (active) in assay [3]; -100% (active) in assay [4]; -99% (active) in [5]; -100% (active) in [6]. For the same compound, the growth was -96.4% (active) in assay [7]; -97.1% (active) in assay [8]; -27.3% (active) in assay [9]; -44% (active) in assay [10]; -60.9% (active) in [11]; -93.2% (active) in assay [12]. Besides, the growth in assay [13] was -86.9% (active); in assay [14], -77.7% (active); in [15], -61.4% (active); in assay [16] it was -76.3% (active); in assay [17] it was -94.8% (active); in [18], -94.9% (active). Also, the growth in [19] was -79.3% (active).

On to `CCCn1c(NC(=O)c2cccc(C(N)=O)c2)nc2ccc(CN3CCCCC3)cc21`, for which the growth in assay [1] was 31.4%; in assay [2] it was 85.2%; in [3], 107%; in assay [4], 83.3%; in assay [5] it was 98.5%; in assay [6] it was 85.9%. Besides, the growth in [7] was 72.4%; in assay [8], 112%; in assay [9] it was 111%; in assay [10] it was 111%; in assay [11], 107%; in assay [12], -48% (active). The growth in [13] was 93.1%; in [14] it was 109%; in [15], 75.6%; in assay [16] it was 6.73% (active); in assay [17] it was 107%; in assay [18] it was 24%. The growth in assay [19] was 109%.

As to `C[C@H](NC(=O)c1ccc2c(-c3ccc(C(F)(F)F)cc3)cccc2c1)c1ccccn1`, the growth in assay [1] is 33.3%; in assay [2], 21.4%; in assay [3], 44.7%; in assay [4], 75.2%; in assay [5] it was 42%; in assay [6], 64%. The growth was 55.8% in assay [7]; 45.6% in [8]; 53.2% in [9]; 32.5% in assay [10]; 18% in assay [11]; 54.3% in [12]. The growth in assay [13] was 56%; in assay [14], 68.1%; in assay [15], 26%; in assay [16] it was 35.4%; in assay [17], 49.9%; in [18], 47.5%. Also, in assay [19], the growth was 7.67% (active).

On to `O=C1Nc2ccc(F)cc2/C1=C/C(=O)c1cc2ccccc2oc1=O`, for which the growth in assay [1] was 42.1%; in assay [2], 78.8%; in assay [3], 105%; in [4], 113%; in [5], 89.1%; in assay [6] it was 88.7%. Moreover, the growth is 105% in [7]; 85.9% in assay [8]; 101% in assay [9]; 103% in [10]; 93.4% in assay [11]; 116% in assay [12]. Further, the growth in [13] was 103%; in assay [14], 20.9%; in assay [15], 69.4%; in assay [16], 88.7%; in [17], 121%; in assay [18], 101%. The growth in assay [19] was 22.3%.

Turning to `Cc1cc(C)c2[nH]c(=O)c(C(c3nnnn3Cc3ccc4c(c3)OCO4)N3CCN(C)CC3)cc2c1` (configuration not stated), the growth in assay [1] is 96.9%; in assay [2], 100%; in assay [3], 114%; in assay [4], 108%; in assay [5], 108%; in assay [6], 111%. The growth in [7] was 111%; in assay [8], 122%; in [9], 108%; in [10], 108%; in assay [11], 112%; in [12], 106%. For the same compound, the growth in assay [13] was 106%; in assay [14], 110%; in assay [15], 101%; in assay [16] it was 105%; in assay [17] it was 121%; in assay [18], 105%. Moreover, the growth in assay [19] is 113%.

Turning to `COc1cc(-c2ccc3ncnc(N4CCc5ccc(Cl)cc54)c3c2)cnc1Cl`, the growth in assay [1] is 12.3%; in [2], -4.08% (active); in assay [3], 37.1%; in [4], 34.7%; in [5] it was 33.3%; in assay [6] it was 17.4%. The growth in assay [7] is -44.4% (active); in [8], 29.2%; in [9] it was 23.5%; in assay [10], 26.6%; in [11], 8.82% (active); in [12], 5.89% (active). Besides, the growth in [13] is 32.8%; in assay [14], 17.4%; in assay [15] it was 3.58% (active); in [16] it was 8.7% (active); in assay [17], 28%; in [18] it was 33.2%. Moreover, in assay [19], the growth is -16.8% (active).

Turning to `CCCCN1C(=O)/C(=C\C(=O)c2cc3ccccc3oc2=O)c2ccccc21`, the growth was -2.51% (active) in assay [1]; 23.7% in assay [2]; 67.3% in assay [3]; 96.7% in assay [4]; 83.9% in assay [5]; 110% in assay [6]. Also, the growth in assay [7] was 70.2%; in assay [8], 34.3%; in assay [9] it was 75.6%; in [10], 67.5%; in assay [11], 23.6%; in assay [12] it was 48%. Moreover, the growth was 84.2% in assay [13]; -47.6% (active) in assay [14]; 41% in [15]; 51.3% in [16]; 93.9% in assay [17]; 85% in [18]. The growth in [19] was 18.1%.

On to `OCCn1cc(-c2nc3ccc4[nH]ncc4c3c3c2CCCC3)cn1`, for which the growth in assay [1] is -3.53% (active); in assay [2], 31.4%; in assay [3] it was 44.7%; in assay [4] it was 97.8%; in [5], 64.2%; in assay [6], 14.6%. In addition, the growth was 52% in [7]; 58.8% in assay [8]; 21.6% in assay [9]; 76.8% in assay [10]; 43.5% in assay [11]; 30.5% in assay [12]. For the same compound, the growth in [13] was 12.4%; in [14] it was 21.6%; in [15], 39.3%; in [16], 24%; in assay [17], 54%; in assay [18], 18.8%. Also, the growth in assay [19] was 3.83% (active).
